Sampled rows, rich in hits. Any-hit rate of the full collection: about 4.3%.
PfHsp40 yeast – rescue of PfHsp40-mediated yeast toxicity. S. cerevisiae expressing PfHsp40, growth rescue, ATP luminescence. growth rescue, % at 12.5 µM. hit rate 0.68% among 340,000; in the data active = growth rescue above about 28%, passing the limit was not always enough; inconclusive = no clear call, values can overlap the other calls;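 also: yeast W303a lacking pdr1 and pdr3 grown in galactose medium; growth measured after three days at 30 °C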
Anthrax LF prot – anthrax lethal factor protease inhibition; P15917; multiplex microsphere protease cleavage assay, LF; inhibition, % at 10 µM; hit rate 0.12% among 360,000; also: plate controls were buffer without enzyme for full effect and enzyme alone for no effect
Target sequence (P15917 whole entry, looked up): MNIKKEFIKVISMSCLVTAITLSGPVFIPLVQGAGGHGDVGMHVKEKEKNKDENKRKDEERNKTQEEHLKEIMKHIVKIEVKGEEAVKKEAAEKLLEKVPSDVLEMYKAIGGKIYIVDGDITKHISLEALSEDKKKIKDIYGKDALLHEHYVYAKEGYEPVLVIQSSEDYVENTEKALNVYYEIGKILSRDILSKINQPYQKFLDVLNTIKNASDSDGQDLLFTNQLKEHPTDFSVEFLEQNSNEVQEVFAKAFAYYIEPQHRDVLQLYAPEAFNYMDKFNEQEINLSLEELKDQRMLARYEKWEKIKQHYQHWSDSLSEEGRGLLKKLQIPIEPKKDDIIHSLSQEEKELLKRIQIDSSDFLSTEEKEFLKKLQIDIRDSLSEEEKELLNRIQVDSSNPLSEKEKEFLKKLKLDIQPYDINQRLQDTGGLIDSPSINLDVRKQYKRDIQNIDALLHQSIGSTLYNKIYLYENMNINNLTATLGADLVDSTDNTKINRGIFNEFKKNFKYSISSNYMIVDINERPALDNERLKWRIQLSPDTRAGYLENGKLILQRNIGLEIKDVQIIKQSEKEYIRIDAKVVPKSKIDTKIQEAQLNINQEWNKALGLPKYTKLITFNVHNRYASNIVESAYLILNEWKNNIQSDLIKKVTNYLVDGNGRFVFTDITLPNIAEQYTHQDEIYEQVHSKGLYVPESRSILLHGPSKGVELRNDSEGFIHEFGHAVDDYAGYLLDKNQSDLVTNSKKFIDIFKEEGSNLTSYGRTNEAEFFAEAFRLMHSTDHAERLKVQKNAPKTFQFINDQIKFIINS
MazF activator – MazEF (E. coli) toxin RNase activation | FAM/BHQ RNA-DNA oligo cleavage fluorescence, 5 h | activation, % at 20 µM | hit rate 0.32% among 350,000 | AID 504720; in the data active = activation above about 50%
BoNT-A LC inh2 – inhibitors of Botulinum neurotoxin A light chain protease | multiplex microsphere protease substrate cleavage, flow cytometry | inhibition, % at 10 µM | hit rate 0.17% among 360,000 | AID 588499; also: plate controls were buffer without enzyme for full effect and enzyme alone for no effect
BoNT-F LC inh – BoNT F light chain protease inhibition; Multiplex microsphere protease cleavage assay, flow cytometry; inhibition, % at 10 µM; hit rate 0.22% among 360,000; in the data active = inhibition above about 35%, passing the limit was not always enough; inconclusive = no clear call, values can overlap the other calls; also: plate controls were buffer without enzyme for full effect and enzyme alone for no effect
Bead autofluor – flagged as autofluorescent in microsphere protease counterscreen. fluorescence intensity (concentration not given with the values). compound autofluorescence counterscreen, microsphere flow cytometry; hits give high values. AID 624483. hit rate 3.1% among 360,000; in the data active = fluorescence intensity above about 16000; inconclusive = no clear call, values can overlap the other calls
The depositor's hits bear a star; ! = a repeat was not active. Rule as the data show it, unless noted: active = inhibition above about 30%; inconclusive = no clear call, values can overlap the other calls; inactive = below that.

`O=c1nc(N/N=C/c2ccccn2)cn[nH]1` gave PfHsp40 yeast 617*, Anthrax LF prot 0, MazF activator -5, BoNT-A LC inh2 -2, BoNT-F LC inh -6 and Bead autofluor 2345.
`CCc1c(C)sc(NC(=O)c2cc(-c3ccco3)on2)c1C#N` gave PfHsp40 yeast 0, Anthrax LF prot 1, MazF activator 5, BoNT-A LC inh2 1, BoNT-F LC inh -1 and Bead autofluor 23332*.
`C[C@@H]1CN([C@H](C)CO)C(=O)c2c(c3ccccc3n2C)-c2ccccc2CO[C@H]1CN(C)C(=O)CCC(F)(F)F` gave Anthrax LF prot 7, MazF activator 2, BoNT-A LC inh2 0, BoNT-F LC inh 4 and Bead autofluor 3743.
For C[C@@H]1CC[C@@]2(O[C@@H](CCO)C[C@H](O)[C@H]2O)O1 the results were PfHsp40 yeast -1, Anthrax LF prot -3, MazF activator 4, BoNT-A LC inh2 0, BoNT-F LC inh -4 and Bead autofluor 3972.
Screening CCn1c(SCC(=O)Nc2nccs2)nnc1-c1ccc(C)cc1 returned PfHsp40 yeast 0, Anthrax LF prot -6, MazF activator 7, BoNT-A LC inh2 2, BoNT-F LC inh -10 and Bead autofluor inconclusive.
For COc1ccc(NC(=O)c2csc3c2CCCC3)cc1 the results were PfHsp40 yeast 0, Anthrax LF prot -2, MazF activator 5, BoNT-A LC inh2 -1, BoNT-F LC inh -3 and Bead autofluor 23873*.
CC(C)C(OC(=O)C1CCCO1)C(=O)NC1CCCC1 (stereo unspecified) was read as PfHsp40 yeast 0, Anthrax LF prot -3, MazF activator 2, BoNT-A LC inh2 2, BoNT-F LC inh 1 and Bead autofluor 18597*.
For O=C(O)Cn1nnnc1-c1ccc(F)cc1 the results were PfHsp40 yeast 0, Anthrax LF prot -2, MazF activator 1, BoNT-A LC inh2 3, BoNT-F LC inh 4 and Bead autofluor 21941*.
`O=C(NC1CCCCC1)C1CCCN(c2nnnn2-c2ccccc2)C1` (stereo unspecified) gave PfHsp40 yeast -1, Anthrax LF prot -3, MazF activator 1, BoNT-A LC inh2 inconclusive, BoNT-F LC inh -6 and Bead autofluor 17148*.
Screening CC1(C)CC(NC(=O)C23CCC(C)(C(=O)C2)C3(C)C)CC(C)(C)N1 (stereo unspecified) returned PfHsp40 yeast 2, Anthrax LF prot 2, MazF activator 0, BoNT-A LC inh2 4, BoNT-F LC inh 4 and Bead autofluor 21112*.
`Cc1ccccc1C(=O)N1CCN(CCNC(=O)C(=O)Nc2ccc(Br)cc2)CC1` gave PfHsp40 yeast -1, Anthrax LF prot 2, MazF activator 7, BoNT-A LC inh2 -1, BoNT-F LC inh -3 and Bead autofluor 6316.
O=C(CSc1nc(-c2ccccc2)c(-c2ccccc2)[nH]1)NCc1ccco1 was read as PfHsp40 yeast 0, Anthrax LF prot -3, MazF activator -13, BoNT-A LC inh2 0, BoNT-F LC inh -2 and Bead autofluor 23502*.
COc1cc2c(C#N)c(N3CCCC3)nc(N)c2c(N)n1 was read as PfHsp40 yeast 0, Anthrax LF prot -4, MazF activator 90*!, BoNT-A LC inh2 4, BoNT-F LC inh -17 and Bead autofluor 3435.
For CCN1CCc2c(sc(NC(=O)c3ccc(C(=O)c4ccccc4)cc3)c2C(N)=O)C1 the results were PfHsp40 yeast -2, Anthrax LF prot 6, MazF activator 274*, BoNT-A LC inh2 0, BoNT-F LC inh -6 and Bead autofluor 6112.
`CSc1cccc(NC(=O)/C=C/c2cccc(Cl)c2)c1` gave PfHsp40 yeast 245*, Anthrax LF prot 1, MazF activator 24, BoNT-A LC inh2 0, BoNT-F LC inh 2 and Bead autofluor 11998.
Screening Cc1cc(C(=O)N2CCN(c3ncccn3)CC2)c(C)o1 returned PfHsp40 yeast 1, Anthrax LF prot -1, MazF activator 13, BoNT-A LC inh2 -4, BoNT-F LC inh -3 and Bead autofluor 21168*.
Screening Cc1ccc(Sc2ccc(NC(=O)c3ccc(S(C)(=O)=O)cc3Cl)cc2)cc1 returned PfHsp40 yeast -1, Anthrax LF prot -9, MazF activator -3, BoNT-A LC inh2 inconclusive, BoNT-F LC inh -1 and Bead autofluor 21237*.
Screening O=C(O)C1CCCCC1C(=O)Nc1ccc(S(=O)(=O)N2CCCCC2)cc1 (stereo unspecified) returned PfHsp40 yeast 0, Anthrax LF prot -4, MazF activator 2, BoNT-A LC inh2 -4, BoNT-F LC inh -1 and Bead autofluor 4921.
Screening Cc1cc(C)n(NC(=S)NC2CCCCC2)c(=O)c1C#N returned PfHsp40 yeast 0, Anthrax LF prot 2, MazF activator -3, BoNT-A LC inh2 inconclusive, BoNT-F LC inh inconclusive and Bead autofluor 4795.
`CCOc1ccccc1C1C(C#N)=C(N)Oc2cc(N)ccc21` (stereo unspecified) gave PfHsp40 yeast 1, Anthrax LF prot -7, MazF activator 7, BoNT-A LC inh2 3, BoNT-F LC inh 0 and Bead autofluor 21823*.
Screening COc1ccc(OC)c(N=C2C(=O)Nc3ccccc32)c1 returned PfHsp40 yeast 0, Anthrax LF prot -8, MazF activator 10, BoNT-A LC inh2 inconclusive, BoNT-F LC inh -4 and Bead autofluor 21377*.
For COc1ccccc1NC(=O)c1ccc(NC(=O)Cc2n[nH]c(=O)c3ccccc23)cc1 the results were PfHsp40 yeast 1, Anthrax LF prot -1, MazF activator 72*, BoNT-A LC inh2 0, BoNT-F LC inh 3 and Bead autofluor 5272.
`C[C@@H]1CC[C@H]2[C@@H](C)C(=O)O[C@@H]3O[C@@]4(C)CC[C@@H]1[C@]32OO4` gave PfHsp40 yeast 104*, Anthrax LF prot -3, MazF activator 4, BoNT-A LC inh2 0, BoNT-F LC inh -2 and Bead autofluor 5067.
`COc1cccc(C(c2c(O)nc(SC)n(C)c2=O)c2c(O)nc(SC)n(C)c2=O)c1` gave PfHsp40 yeast 0, Anthrax LF prot -4, MazF activator 0, BoNT-A LC inh2 2, BoNT-F LC inh 4 and Bead autofluor 21226*.
Screening CC1(C)Cc2c(C#N)c(NCCN3CCOCC3)nc(-c3ccccc3)c2CO1 returned PfHsp40 yeast 1, Anthrax LF prot -1, MazF activator 5, BoNT-A LC inh2 0, BoNT-F LC inh -2 and Bead autofluor 4706.
CC(C)C(NC(=O)c1cccs1)c1nnc(SCC(=O)Nc2nccs2)n1C (stereo unspecified) was read as PfHsp40 yeast 0, Anthrax LF prot -4, MazF activator 4, BoNT-A LC inh2 4, BoNT-F LC inh 5 and Bead autofluor 21406*.
Screening Cc1ccc2[nH]c(O)c(N=Nc3ccccc3C)c2c1 returned PfHsp40 yeast 0, Anthrax LF prot 1, MazF activator 6, BoNT-A LC inh2 0, BoNT-F LC inh 3 and Bead autofluor 6144.
`C=CCN(C(=O)c1csnn1)C(C(=O)NCc1ccc(F)cc1)c1ccccc1F` (stereo unspecified) gave PfHsp40 yeast -1, Anthrax LF prot -10, MazF activator 2, BoNT-A LC inh2 0, BoNT-F LC inh -20 and Bead autofluor 4039.
`Cc1ccc(CC(=O)CCc2ccccc2)cc1` gave PfHsp40 yeast -2, Anthrax LF prot -1, MazF activator 1, BoNT-A LC inh2 0, BoNT-F LC inh -4 and Bead autofluor 4118.

Compound activity as filed in PubChem.
